Source: PubChem BioAssay
Hits are enriched below; roughly 1% of the tested compounds scored in any of these assays.
L3MBTL1 inh: qHTS Assay for the Inhibitors of L3MBTL1. Lethal(3)malignant brain tumor-like protein 1 (Homo sapiens), Q9Y468. AlphaScreen L3MBTL1–H3K9me1 peptide binding. Potency, µM (top dose mostly 57.1 µM), without a hit: at the highest dose activity, negative = inhibition, usual class: inhibitors. 230,000 compounds, 0.66% hits. AID 485360, 2010; also: nearly all actives have a fitted effect of over 60% in size
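AlphaScreen proximity signal between nickel-chelate acceptor and streptavidin donor beads (final 10 ug/mL) reports binding of 50 nM L3MBTL1 to 75 nM biotin-H3 K9me1 peptide; complex incubated with compounds 30 min at room temperature; cefsulodin titration as control.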
APE1 inh: qHTS Assay for Inhibitors of the Human Apurinic/apyrimidinic Endonuclease 1 (APE1) | DNA repair nuclease/redox regulator APEX1 (Homo sapiens), P27695 | recombinant APE1, TAMRA/BHQ-2 abasic DNA cleavage fluorescence | Potency, µM (doses to about 65.8 µM), for the others: at the top dose activity change, negative = inhibition, hits mostly inhibitors | 350,000 compounds, 0.35% hits | AID 2517, 2012;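 also: plate controls were vehicle for no effect and reference inhibitor for full effect; nearly all actives have a fitted effect of over 55% in size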
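Step 1: APE1 (0.75 nM) with compound, 15 min RT. Step 2: add 50 nM fluorophore/quencher THF duplex. Step 3: three fluorescence reads 60 s apart (525/598 nm); read 3 minus read 1 = reaction progress.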
WRN inhibitor: qHTS for Inhibitors of WRN Helicase; 360,000 compounds, 0.46% hits; AID 651768, 2012; Potency, µM (doses to about 114 µM), inactives show top-dose activity change, negative = inhibition, actives largely listed as inhibitors; WRN helicase unwinding, fluorescent forked duplex, kinetic; also: nearly all actives have a fitted effect of over 55% in size
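Primary qHTS, 1536-well format. 20 nM WRN + compound, 15 min RT; start with 100 nM forked fluorophore/quencher duplex, 2 mM ATP (final); kinetic read ex 525/em 598 nm.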
BLM helicase inh: qHTS Assay for Inhibitors of Bloom's syndrome helicase (BLM); RecQ-like DNA helicase BLM (Homo sapiens), P54132; recombinant BLM DNA unwinding, fluorescence dequenching; Potency, µM (series often up to 56.1 µM), for inactives: at the top dose activity change, negative = inhibition, actives largely listed as inhibitors; 350,000 compounds, 0.2% hits;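 also: plate controls were vehicle for no effect and no enzyme for full effect; nearly all actives have a fitted effect of over 35% in size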
RECQ1 inh: qHTS Assay for Inhibitors of RecQ-Like Dna Helicase 1 (RECQ1); RECQ1 DNA unwinding, red fluorescence kinetic read; ATP-dependent DNA helicase Q1 (Homo sapiens), P46063; 240,000 compounds, 0.54% hits; Potency, µM (highest dose often 57.3 µM), for inactives: at the top dose activity, negative = inhibition, hits mostly inhibitors; AID 2549, 2010;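 also: plate controls were vehicle for no effect and no enzyme for full effect; nearly all actives have a fitted effect of over 30% in size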
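50 nM RECQ1T1 preincubated 15 min with compound in Tris pH 8.0 buffer with MgCl2, DTT, Tween-20 and 2.5 ug/ml poly(dI-dC); started with 200 nM TAMRA/BHQ-2 forked duplex and 2 mM ATP. Unwinding read as fluorescence (525/598 nm), two reads 2 h apart.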
FEN1 inhibitor: qHTS Assay for the Inhibitors of Human Flap endonuclease 1 (FEN1) | P39748 | Recombinant FEN1 flap cleavage, fluorescence, 15 min | 390,000 compounds, 0.35% hits | AID 588795, 2011 | Potency, µM (highest dose often 114 µM), for inactives: at the top dose activity change, negative = inhibition, actives largely listed as inhibitors; also: nearly all actives have a fitted effect of over 65% in size
Target sequence (P39748 whole entry, looked up): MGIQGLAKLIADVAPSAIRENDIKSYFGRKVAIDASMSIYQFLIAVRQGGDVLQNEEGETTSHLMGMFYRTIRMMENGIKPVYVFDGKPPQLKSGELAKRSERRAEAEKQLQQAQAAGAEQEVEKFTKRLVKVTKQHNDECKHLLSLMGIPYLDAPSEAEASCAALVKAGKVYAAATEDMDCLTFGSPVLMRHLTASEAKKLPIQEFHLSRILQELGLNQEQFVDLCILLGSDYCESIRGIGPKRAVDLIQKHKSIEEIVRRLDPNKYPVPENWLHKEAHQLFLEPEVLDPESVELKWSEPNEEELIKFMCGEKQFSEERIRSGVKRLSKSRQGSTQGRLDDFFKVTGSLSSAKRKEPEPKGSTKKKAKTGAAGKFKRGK
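Nuclease activity of 10 nM FEN1 was measured after 15 min of room-temperature exposure to titrated compounds, by adding 50 nM flap substrate and reading plates at 0 and 15 min.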
* marks the source's active call; other numbers are inactive results; i = inactive; ? = inconclusive; . = no result shown; [ ] = dose if it differs, or a comment. Calls follow the shape of the dose curve; as a rule, active = well fitted curve in the direction sought with a large enough effect; inconclusive = small, poorly fitted or top-dose-only effect, or another doubt; inactive = no such curve, though single readings can be large; an effect the other way counts as inactive or inconclusive. Unless noted, % is scaled to controls: 0 for no effect and ±100 for the full control effect; potency is read from the fitted curve at half-maximal effect.

SMILES | L3MBTL1 inh | APE1 inh | WRN inhibitor | BLM helicase inh | RECQ1 inh | FEN1 inhibitor
CNCc1ccccc1Sc1cc(O)ccc1O | -13% | -6% | 32µM* | -3% | ? | ?
CN(C)c1nc(=NCc2cccs2)ss1 | . | . | 22µM* | . | . | -5%
O=C1c2ccccc2C(=O)N1Nc1ccccc1 | -5% | 0% | -20% | -2% | 6% | 2%
CC(C)CNc1nc(C#N)nc(Nc2ccccc2)n1 | . | 1% | . | -11% | -8% | .
O=C1c2ccccc2C(=O)c2c1cccc2N(CCO)CCO | -17% | 7% | -9%[57.1 µM] | -6% | . | -21%
N#Cc1c(-c2ccc(C(F)(F)F)cc2)no[n+]1[O-] | . | -2% | . | . | . | .
O=C1/C(=C\c2ccco2)CCC/C1=C\c1ccco1 | 3.5µM* | ? | 16µM* | ? | -6% | ?
Cc1ccc(S(=O)(=O)NC(=O)C2(C)CCN2C(=O)C2CCCCC2)nc1 (stereo not given) | . | . | 6% | . | . | .
CN=c1scc(-c2ccccc2F)n1/N=C/c1ccc(O)c(O)c1O | 3.5µM* | 10µM* | 56µM* | ? | 7.9µM* | ?
C/C=C/C=C\C(=O)Nc1cccc(C2=NOC3(C2)C[C@H](C(N)=O)N(C(=O)CC#N)C3)c1 (stereo not given in full) | . | 11% | 45µM* | -25% | ? | ?
Cc1cccc(N2CCN(CCCNC(=O)Cn3ncc4c([nH]c5ccccc54)c3=O)CC2C)c1 (stereo not given) | . | . | . | 2% | . | -2%
Cc1ccc2c(=O)n3c(nc2c1)C(Cc1ccc(O)cc1)NC(=O)c1cc2ccccc2cc1-3 (stereo not given) | . | . | -5% | . | . | .
COc1cc2ncc(-c3ccccc3)nc2cc1OC | . | -6% | . | . | 13% | .
Cc1ccc(S(=O)(=O)N2CCN(C(=O)[C@H](Cc3ccccc3)NC(=O)c3ccco3)CC2)cc1C | -6% | 29% | 3% | . | . | 1%
CN(C)C(=O)NC1c2ccccc2-c2ccccc21 | . | 40% | 2% | 1% | . | 13%
COc1cc(N(C)C)ccc1C=c1c2ccccc2n2c1cc(-c1ccccc1)[n+]2C | . | . | 20µM* | . | . | 7.9µM*
CN(C)CCn1nnnc1SCC1=C(C(=O)O)N2C(=O)[C@@H](NC(=O)Cc3csc(N)n3)[C@H]2SC1 | 28µM* | ? | -15% | . | . | ?
COc1ccc2c(c1)-c1c(ssc1=S)C(C)(C)N2 | 20µM* | -8% | -11% | -5% | i | -19%
CC(=O)c1ccc(OCCCC(=O)Nc2cccc(S(=O)(=O)N3CCCCC3)c2)cc1 | -7% | -5% | -15% | . | . | 4%
COc1ccc(CCC(=O)OCc2csc(CC(=O)Nc3ccccc3C)n2)cc1 | . | 14% | ? | -6% | . | 0%
COc1ccc(NC(=O)CC(NCc2ccccn2)C(=O)O)cc1 (stereo not given) | 14µM* | -2% | 0% | 3% | -3% | -8%
